PubChem BioAssay (EPA / NIEHS)
Inconclusive results are not listed. Calls of active or inactive are those of the source. The calls were made as follows: active = hit-call score of the fitted dose curve at least 0.9, where 1 is the maximum; inconclusive = response in the unintended direction; inactive = score below 0.9.

Tests used:
[1] = ACEA_AR_agonist_AUC_viability: ACEA Biosciences xCELLigence Real-Time Cell Analysis on Androgen Receptor Agonism for Viability (AID 2283775)
Outline: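 22Rv1 cells; impedance growth kinetics; 8-pt 1:4 dilutions from 100 uM top final, ≤0.5% DMSO; n = 2; 80 h read; AUC viability, loss-of-signal vs DMSO.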

[2] = ACEA_AR_antagonist_AUC_viability: ACEA Biosciences xCELLigence Real-Time Cell Analysis on Androgen Receptor Antagonism for Viability (AID 2283776);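 also: area under impedance growth curve at 80 h after dosing as viability; hits lower the growth signal relative to DMSO meaning cytotoxicity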
Outline: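 22Rv1 human prostate cancer cells were seeded on electrode plates, monitored overnight, then exposed to eight 1:4 dilutions from 100 uM final. Impedance-based growth kinetics at 80 h gave an AUC viability endpoint normalized to DMSO.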

SMILES | outcome [1] | outcome [2] | AC50 [2]
OC1OC[C@@H](O)[C@H](O)[C@H]1O (some centres not stated) | inactive | inactive | 
CC1=CC(=O)NS(=O)(=O)O1 | inactive | inactive | 
O=C[C@@H](O)[C@H](O)[C@H](O)CO | inactive | inactive | 
BrC1CCC(Br)C(Br)CCC(Br)C(Br)CCC1Br (configuration not stated) | inactive | inactive | 
CCCC/C=C\CCCCCCCCCC=O | inactive | inactive | 
C[Si](O[Si](C)(C)C)O[Si](C)(C)C |  | inactive | 
CCCC1CCC(=O)O1 (configuration not stated) |  | inactive | 
C=C(C)C(=O)O | inactive | inactive | 
CC(C)=CCC[C@](C)(O)[C@@H]1CC=C(C)CC1 | inactive | inactive | 
CC(=O)OCCOC(C)=O |  | inactive | 
NCCCCCCN |  | inactive | 
CC1(C)[C@@H]2CC[C@@]1(C)[C@H](O)C2 | inactive | inactive | 
CC(C)C[C@H]1C(=O)N2CCC[C@H]2[C@]2(O)O[C@](NC(=O)[C@@H]3C=C4c5cccc6[nH]c(Br)c(c56)C[C@H]4N(C)C3)(C(C)C)C(=O)N12 | inactive | inactive | 
OCCOCCOCCOCCO | inactive | inactive | 
CC(=O)OCCC(C)CC(C)(C)C (configuration not stated) | inactive | inactive | 
O=C1c2ccccc2C(=O)N1SC1CCCCC1 |  | inactive | 
O=C(O)c1ccc(C(=O)O)cc1 |  | inactive | 
CCCCCCCCC=O | inactive | inactive | 
CCCCOCCOCCOCCOCCO |  | inactive | 
CC(C)(C#N)c1cc(Cn2cncn2)cc(C(C)(C)C#N)c1 |  |  | 30 µM (active)
CN(C)CCCN | inactive | inactive | 
CC1(C)C(=O)N(Br)C(=O)N1Cl | inactive | inactive | 
O=C(O)Cc1cccc2ccccc12 | inactive | inactive | 
O=C1NC(=O)c2ccccc21 |  | inactive | 
C=CC[N+](C)(C)CC=C |  | inactive | 
CCCCCCCCCCCCCCCCCC(=O)OCC(CC)CCCC (configuration not stated) | inactive | inactive | 
